Screening data: PubChem, National Center for Advancing Translational Sciences (NCATS)
HEK cytotox – cytotoxic compounds in HEK 293 cells | HEK 293 viability, ATP luminescence (CellTiter-Glo), 48-72 h | Potency, µM (doses to about 115 µM), for the others: at the top dose activity change, negative = cytotoxicity, actives largely listed as inhibitors | hit rate 6.6% among 94,000 | AID 1345083; note: nearly all actives have a fitted effect of over 60% in size
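ATP-coupled CellTiter-Glo luminescence served as viability read-out, recorded 10 min after reagent addition at room temperature. HEK 293 cells, 250 cells/well, had been incubated with pintool-transferred compound for 48 or 72 hr at 37 degree Celsius.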
NIH3T3 tox – kills NIH 3T3 cells | AID 1345082 | Potency, µM (highest dose often 96.7 µM), inactives show top-dose activity change, negative = cytotoxicity, usual class: inhibitors | hit rate 4.3% among 94,000 | NIH 3T3 viability, CellTiter-Glo ATP luminescence, 48-72 h; note: nearly all actives have a fitted effect of over 55% in size
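Luminescent ATP readout (CellTiter-Glo, 10 min RT) after 48 or 72 hr compound exposure of NIH 3T3 cells seeded at 400 cells/well in 1536-well format; quantitative HTS.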
GPT2 inhibitor – GPT2 alanine aminotransferase inhibition; AID 1671188; hit rate 0.25% among 100,000; Recombinant GPT2, coupled pyruvate oxidase/HRP Amplex Red fluorescence; Potency, µM (top dose mostly 57.7 µM), without a hit: top-dose activity change, negative = inhibition, most hits filed as inhibitors; note: nearly all actives have a fitted effect of over 60% in size
Target sequence (Q8TD30 whole entry, looked up): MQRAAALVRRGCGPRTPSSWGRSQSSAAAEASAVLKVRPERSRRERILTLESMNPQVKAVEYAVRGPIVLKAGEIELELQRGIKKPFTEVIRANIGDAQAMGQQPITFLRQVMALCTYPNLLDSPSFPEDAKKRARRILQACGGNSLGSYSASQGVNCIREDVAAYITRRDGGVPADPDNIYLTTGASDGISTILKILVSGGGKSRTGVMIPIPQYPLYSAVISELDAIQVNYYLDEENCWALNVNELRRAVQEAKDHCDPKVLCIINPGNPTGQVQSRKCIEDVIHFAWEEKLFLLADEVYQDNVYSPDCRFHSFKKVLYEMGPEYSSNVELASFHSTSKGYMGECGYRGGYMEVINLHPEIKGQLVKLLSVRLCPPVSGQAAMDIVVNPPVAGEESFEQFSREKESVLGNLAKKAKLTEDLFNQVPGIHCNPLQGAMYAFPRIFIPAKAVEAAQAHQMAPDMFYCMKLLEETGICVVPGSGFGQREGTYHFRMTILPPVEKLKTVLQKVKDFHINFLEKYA
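GPT2 10ng/uL, a-KG 250uM, L-Ala 2mM, HEPES pH7.5 + 0.0001% Tween; 30 min RT. Then Amplex mix (PO/HRP/ThPP), 30 min RT dark, fluorescence. AOA 50uM used as positive control.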
FLuc inh – Photinus pyralis luciferase inhibition; P08659; purified P. pyralis luciferase, luminescence, biochemical; Potency, µM (titrated, usually from 115 µM), most hits filed as inhibitors; hit rate 2.5% among 76,000; note: nearly all actives have a fitted effect of over 65% in size
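Luminescence read by CCD imager after adding enzyme (10nM final) to wells holding compound, titrated in qHTS. Substrates 10uM each D-luciferin and ATP; buffer 50mM Tris acetate pH 7.5, 10mM Mg acetate, Tween-20, BSA.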
hNpr1 antagonist – human Npr1 receptor antagonism; HEK293 hNpr1 GloSensor cGMP, ANP-stimulated luminescence; Potency, µM (highest dose often 46.3 µM), inactives show at the top dose activity change, negative = inhibition, usual class: inhibitors; hit rate 1.6% among 76,000; calls by dose curve; note: nearly all actives have a fitted effect of over 60% in size
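HEK293 cells stably expressing human Npr1 and cGMP GloSensor pGS-40F, loaded 2 h with 2% GloSensor reagent, given compound 30 min at room temperature. Luminescence read before and 20 min after 0.1 nM hNppA.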
* = called active by the depositor; i = inactive; ? = inconclusive; nt = not tested or not shown; ! = not active in a repeat; [ ] = another dose, or the depositor's remark. A selection: hits, their analogues and other compounds. The true share with any hit is near 10%. Unless noted, calls come from the whole dose curve; as a rule, active = well fitted curve in the direction sought with a large enough effect; inconclusive = small, poorly fitted or top-dose-only effect, or another doubt; inactive = no such curve, though single readings can be large; an effect the other way counts as inactive or inconclusive. % is set by controls: 0 for no effect and ±100 for the full control effect; potency is the fitted concentration of half-maximal effect.

SMILES | HEK cytotox | NIH3T3 tox | GPT2 inhibitor | FLuc inh | hNpr1 antagonist
COc1cc(-c2cc(C)c3cccc(OC)c3n2)cc2c1OCCN(C(=O)CCN)C2 | ? | 89µM* | -17% | i | 0%
CCc1noc(-c2nc(-c3cccc(F)c3)no2)n1 | -7% | i | i | 25µM* | -21%
COc1cccc(CN2CCNc3cnc(-c4ccccc4)cc3C2)c1 | 89µM* | ? | -4%[88.5 µM] | i | -16%[70.6 µM]
O=C1NCCCCCCN(Cc2ccncc2)[C@@H]2CN(S(=O)(=O)Cc3cccc(F)c3)CC[C@H]12 | ? | -16% | -6% | i | 1%
O=C(NCc1ccccc1Cl)c1ccc2oc(-c3ccccn3)nc2c1 | ? | -29% | -8% | nt | nt
COc1ccc(-c2cc3c(=O)n(CCNC(=O)c4ccccc4C)ccn3n2)cc1 | ? | -21% | -3% | 10µM* | -15%
CN1CCN(c2cc(=O)c3ccnc(N4CCN(c5ccccn5)CC4)c3o2)CC1 | i | ? | i | i | 3%[70.6 µM]
Cc1cccc(OCC(=O)c2ccc3c(c2)N(C(C)C(=O)N2CCCC2)C(=O)CO3)c1C (stereo not given) | 45µM* | -30% | i | ? | 0%
COc1cccc2sc(NC(=O)c3ccc4c(c3)OCCN(C3CCC3)C4)nc12 | 32µM* | ? | 2%[88.5 µM] | ? | ?
CC1=C[C@@H](CNC(=O)c2ccccc2)[C@H](C(C)C)C[C@H]1Cc1nc2ccc(C)cc2[nH]1 | 50µM* | ? | -10%[88.5 µM] | i | -27%[70.6 µM]
COc1ccccc1/C=C/CN1CCCC(CCC(=O)Nc2ccccc2F)C1 (stereo not given) | 45µM* | ? | -1% | i | -1%
COc1cccc(-c2c(C(=O)NCc3cccc(Cl)c3)nc3sccn23)c1 | ? | ? | i | nt | nt
Cn1c([C@H]2CCN(Cc3cnc4ccccc4c3)C2)nc2ccccc21 | 71µM* | ? | i | i | -7%[70.6 µM]
O=C(NCC1CC1)c1cn2cc(-c3cccc(C(F)(F)F)c3)sc2n1 | ? | -28% | -2% | nt | nt
O=C(NCc1cccc(Cl)c1)c1ccc2nc(-c3ccccn3)oc2c1 | ? | ? | i | nt | nt
O=C1c2c(nc(COc3cccc(Cl)c3)n2Cc2ccccc2)NCCN1CCOc1ccccc1 | ? | 18µM* | -12% | i | -17%
COc1ccccc1CCC(=O)NC1CCN(C(=O)c2cc3c(=O)[nH]c(C)cn3n2)CC1 | 11% | 3% | i | i | 1%
O=C(c1ccc(Cl)nc1)N1CCN(c2ccc3nnc(C4CC4)n3n2)CC1 | -3% | -29% | nt | nt | nt
COc1ccc(-c2cc(N3CCCC(NC(=O)c4ccc(F)c(F)c4)C3)n[nH]2)cc1 (stereo not given) | ? | ? | -30% | ? | -21%
CN(C(=O)Nc1ccc(Cl)cc1)C1CCCc2ccccc21 (stereo not given) | 89µM* | ? | i | 28µM* | -6%[70.6 µM]
Cc1c(F)cccc1NC(=O)N1CCCC(c2noc(COc3ccccc3F)n2)C1 (stereo not given) | ? | ? | i | 14µM* | ?
CN(Cc1cccnc1)Cc1nc(C2(O)CCN(Cc3ccccc3C(F)(F)F)CC2)cs1 | 45µM* | ? | i | i | -21%
COc1ccc(F)cc1-c1ccc(CN2CCC(NC(=O)c3ccc(C(F)(F)F)cc3)C2)cc1 (stereo not given) | 20µM* | ? | nt | nt | nt
Cc1cc(C(=O)NC2CC(C)(C)Cc3nc(C(C)(C)C)ncc32)n[nH]1 (stereo not given) | -27% | -20% | 1% | i | 3%
COCCN1CCOc2nc(-c3cccc(OC)c3F)ncc2C1=O | -30%[172 µM] | ? | i | i | -24%[70.6 µM]
SMILES | HEK cytotox | NIH3T3 tox | GPT2 inhibitor | FLuc inh | hNpr1 antagonist
Cc1noc(C)c1-c1cc2c(cc(C)n2CCN(C)C)c(-c2cccnc2)n1 | 71µM* | ? | -4%[88.5 µM] | i | -13%[70.6 µM]
Cc1cc(C)cc(-c2ccc(CN3CCCC(c4nc5ccc(F)cc5c(=O)[nH]4)C3)cc2)c1 (stereo not given) | 40µM*! | 18µM* | 2% | i | -15%
Cc1cc(-c2cc3c(cn2)CN(CC2CCOC2)CCN3)ccn1 (stereo not given) | -30%[172 µM] | ? | i | ? | 4%[70.6 µM]
COc1ccccc1-c1cccc(CN2CCC(NC(=O)c3ccccc3F)CC2)c1 | ? | ? | -25% | nt | nt
COc1ccc(NC(=O)CCC2CCCN(C(=O)CC3=CCCCC3)C2)cc1Cl (stereo not given) | ? | -27% | 3% | ? | ?
COC(=O)N1CCN(c2nccc(Nc3ccccc3Cl)n2)CC1 | ? | ? | -13% | nt | nt
Cc1ccc(-c2cn3c(n2)N(C(=O)c2nc4ncccn4n2)CCC3)cc1 | 40µM* | -16% | 2% | i | 5%
COc1ccc(Cl)cc1-c1ncc2c(n1)OCCN(c1ccccc1)C2=O | 4%[172 µM] | 40µM* | -6%[88.5 µM] | ? | 5%[70.6 µM]
COc1ccc(Nc2ccnc(N3CCCC(C(=O)NC4CC4)C3)n2)cc1 (stereo not given) | ? | ? | i | nt | nt
COc1ccc(Nc2cnc3ccc(N4CCOCC4)nn23)cc1 | ? | ? | -10%[88.5 µM] | i | -4%[70.6 µM]
Cc1ccccc1-c1[nH]nc2ncc(-c3ccsc3)nc12 | 32µM* | ? | 2%[88.5 µM] | i | -13%[70.6 µM]
COc1ccc(CCC(=O)N2CCC(F)(C(=O)N3CCCC3)CC2)cc1 | ? | -27% | i | nt | nt
N#Cc1ccc(C(=O)N2CCCN(c3cc(-c4ccc(Cl)cc4)[nH]n3)CC2)cc1 | 28µM* | ? | -26% | i | ?
O=C(c1cccc(-n2cnnc2)c1)N(Cc1ccc2[nH]ccc2c1)C1CC1 | -27% | -18% | -34% | i | -4%
CCN1C(=O)C2CC3(CCN(Cc4ccc(F)c(F)c4)CC3)CN2C1=O (stereo not given) | 32µM* | ? | 2% | i | -11%
CCOCCOC1CCN(C(=O)c2cccc(F)c2)CC1 | 8% | i | 1% | i | -1%
COc1ccccc1-c1ccc(CN2CCC(N[S+](=O)([O-])c3cccc(C(F)(F)F)c3)C2)cc1 (stereo not given) | 20µM* | 13µM* | nt | nt | nt
Cc1cccc(-n2nc(C)c(CCC(=O)N(C)C(C)C)c2Oc2ccccc2C)c1 | ? | 28µM* | i | i | ?
Clc1ccccc1C1(c2ccnc(NCc3ccccn3)n2)CCNCC1 | ? | -27% | -4%[11.5 µM] | i | -1%
O=C(COc1ccc(F)cc1)N1CC(Oc2ccc(-c3nc(-c4ccccc4)no3)cc2)C1 | ? | -15% | i | ? | -3%
